# Test results reported in PubChem BioAssay AID504697 (The Scripps Research Institute Molecular Screening Center, 2011).
# A number with no mark means an inactive call. The source made the active and inactive calls.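 How the source made its calls: active means EC50 at or below 10 µM; inactive means EC50 above 10 µM.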
# Assay: fluorescence interference artefacts, compound only, dose response, artefact control for cardiac thin filament activator project, biochemical, no RTF in test wells (AID 504697);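 further: emission near 535 nm under roughly 485 nm excitation as for IANBD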
# Details: compound-only fluorescence in RTF assay buffer with Ca2+ (no RTF in test wells), artifact counterscreen
row,Compound,EC50
1,CCN(CC)C(=S)SCC(=O)c1c(C)[nH]c2ccccc12,> 71.5 µM
2,CCC(C(=O)O)N1C(=O)/C(=C/c2cccn2C)SC1=S (configuration not stated),35.3 µM
3,Cc1ccc(S(=O)(=O)NCCCCCC(=O)Nc2ccccc2C)cc1,> 71.5 µM
4,COc1ccccc1/C=C/C=C1\Oc2c(ccc(O)c2CN2CCN(CCO)CC2)C1=O,3.63 µM (active)
5,Fc1ccc(-c2nnc(-c3ccc(Cl)cc3Cl)o2)cc1,> 71.5 µM
6,CCOC(=O)/C(=C/C=C1\Sc2cc(OCC)c(OCC)cc2N1CC)C(C)=O,0.48 µM (active)
7,O=C(/C=C/c1cn(CC(O)CN2CCCCC2)c2ccccc12)c1cccs1 (configuration not stated),34.6 µM
8,CN1C(=O)/C(=C/C=C2\SCCN2C)OC1=S,15.9 µM
9,COc1ccc(OC)c(/C=C2\N=C(c3ccccc3)OC2=O)c1,1.71 µM (active)
10,COc1c(O)cccc1-c1nnn(CCC(=O)OCC(=O)c2ccccc2)n1,> 71.5 µM
11,COc1cc(C(=O)Oc2ccccc2/C=N/NC(=O)c2ccc(Cl)cc2)cc(OC)c1OC,> 71.5 µM
12,CC1CN(c2ccc(NS(=O)(=O)c3ccccc3)cc2C(=O)O)CC(C)O1 (configuration not stated),> 71.5 µM
13,Cn1nccc1NC(=O)Nc1cccc(Cl)c1Cl,> 71.4 µM
14,Nc1ccc2nc3c(=O)[nH]c(=S)[nH]c3nc2c1,2.93 µM (active)
15,S=C(Nc1ccc(N2CCOCC2)cc1)Nc1ccc2nc(-c3ccco3)c(-c3ccco3)nc2c1,11.4 µM
16,NC(=O)NC(=O)COC(=O)c1cccc(NS(=O)(=O)/C=C/c2ccccc2)c1,> 71.5 µM
17,NC(=O)C1CCN(C(=O)c2ccc(-c3ccccc3)cc2)CC1,> 71.6 µM
18,CC1(C)CCN2CCC(C)(C)c3c(O)ccc1c32,5.84 µM (active)
19,Cc1ccc(-c2ccc(OC(=O)c3ccc(=O)[nH]c3)c(C)c2)cc1,> 71.5 µM

row,Compound,EC50
1,COC(=O)c1ccc(S(=O)(=O)N2CCC(O)CC2)n1C,> 71.4 µM
2,COc1ccc(NC(=O)/C(C#N)=C\c2ccc(N3CCOCC3)o2)cc1,3.63 µM (active)
3,Cc1cc(S(=O)(=O)N2CCCC(C(=O)Nc3ccc(C(=O)O)cc3)C2)ccc1Cl (configuration not stated),> 71.5 µM
4,CC(C(=O)c1ccc(Br)cc1)[n+]1cccc2ccccc21 (configuration not stated),> 71.5 µM
5,O=C1c2ccccc2C(Nc2cccnc2)N1Cc1ccccc1Cl (configuration not stated),> 71.5 µM
6,Cc1ccc(N2C3=C(C(=O)CC(C)(C)C3)C(c3cn(C)nc3C)C3=C2CC(C)(C)CC3=O)cc1,17.1 µM
7,COc1cccc(CC(NC(C)=O)C(=O)NC2CCN(c3nc(C)cc(C)c3C#N)CC2)c1OC (configuration not stated),> 71.5 µM
8,COc1ccc(C(=O)Nn2cnc3scc(-c4cccs4)c3c2=O)c(O)c1,> 71.5 µM
9,Cc1ccnc2nc(C(=O)OCC(=O)NCCc3ccccc3)nn12,> 71.5 µM
10,O=[n+]1c2c(n([O-])c3cc(F)c(N4CCCC4)cc31)CCC2,9.61 µM (active)
11,S=C(Nc1cc(Cl)ccc1Oc1ccccc1)N1CCN(c2ccccn2)CC1,> 71.4 µM
12,Cc1ccc(/C=C2/SC(=O)NC2=S)o1,> 23.8 µM
13,CN(C)NC(=O)c1ccc([N+](=O)[O-])s1,> 71.4 µM
14,O=C(Nc1ccc2c(c1)OCCO2)c1cccc(Cl)c1Cl,> 71.4 µM
15,O=C(O)CCC(=O)Nc1cc(C(F)(F)F)cc(C(F)(F)F)c1,> 71.4 µM
16,COc1ccccc1NS(=O)(=O)c1cc(NC(=O)c2cc3ccccc3oc2=O)ccc1C,> 71.5 µM
17,Cc1nnc(N/N=C/c2ccc(O)c([N+](=O)[O-])c2)[nH]c1=O,> 71.5 µM
18,CN1CCS/C1=C/C=C1\SC(=S)N(CC(=O)O)C1=O,2.28 µM (active)
